Measured values as given in ChEMBL document CHEMBL4513135, “CO-ADD screening of IQOG CSIS (Spain) compounds”.
Measured potencies and affinities stand elsewhere.

Key:
Klebsiella pneumoniae = settings: Concentration 32 ug.mL-1; ASSAY_TEST Inhibition of Bacterial Growth; detection method Absorption (OD600); MEDIA CAMHB; plate type 384well; NBS; CORNING #3640; time 18 hr
Candida albicans = settings: 32 ug/mL
Cryptococcus neoformans = settings: Concentration 32 ug.mL-1; ASSAY_TEST Inhibition of Fungal Growth; detection method Resazurin; Absorption (OD600-OD570); plate type 384well; NBS; CORNING #3640

SMILES | Inhibition (Klebsiella pneumoniae) [%] | Inhibition (Candida albicans) [%] | Inhibition (Cryptococcus neoformans) [%]
N#Cc1c(N)nc(S)c(C#N)c1-c1ccccc1 | 24.85 | 0.7 | 1.04
COc1ccc(C=C2N=C(SC)N(C)C2=O)cc1 | -13.67 | 0.01 | -7.91
C#CCn1c(N)c(C#N)c2cc(O)ccc21 | 10.3 | 1.41 | -78.39
Cc1cnc2ccc(Cl)cn12 | 22.77 | 0.97 | 1.56
N#Cc1cc(C#N)c(N2CCC(Cc3ccccc3)CC2)nc1N | -9.32 | 1.71 | -23.72
N#Cc1c(N)nc(NCCC2CCN(Cc3ccccc3)CC2)c(C#N)c1-c1ccccc1 | 5.9 | 4.31 | -17.88
COc1cccc(C2C(C#N)=C(N)Oc3ccc4ccccc4c32)c1 (configuration not stated) | 12.24 | 1.77 | -37.42
C=C1CN(C)c2c(C#N)c(-c3ccccc3)c(C#N)c(=N)n21 | 8.43 | -0.24 | -51.34
CCOc1nc(N)c(C#N)cc1C#N | 12.55 | 44.3 | -83.12
